This excerpt belongs to a sample that is enriched for hits.
Lassa entry inh = inhibitors of Lassa virus binding or cell entry; actives 1.2% (n = 300,000); Lassa virus pseudotype entry inhibition, cell reporter; AID 540256; Potency, µM (highest dose often 37.9 µM), for the others: at the top dose activity change, negative = inhibition, usual class: inhibitors; calls by dose curve; tested in HEK293 cells; note: potency is the fitted concentration of half-maximal effect; % is set by controls: 0 for no effect and ±100 for the full control effect; nearly all actives have a fitted effect of over 50% in size
VACV Venus inh = vaccinia inhibition (Venus reporter); Vaccinia virus Venus reporter expression, fluorescence; Potency, µM (highest dose often 36.5 µM), for inactives: at the top dose activity change, negative = inhibition, hits mostly inhibitors; actives 0.46% (n = 330,000); calls by dose curve; tested in A549 cells; note: potency is the fitted concentration of half-maximal effect; % is set by controls: 0 for no effect and ±100 for the full control effect; nearly all actives have a fitted effect of over 30% in size
Shiga toxin inh = Shiga toxin inhibition; inhibition, % at 38.7 µM; Vero cells, Shiga toxin protein synthesis inhibition reporter; AID 2315; actives 9.2% (n = 290,000); in the data active = inhibition mostly above about 28%, no sharp cut-off; inactive = mostly below about 43%; note: 0% is about no effect
Marburg entry inh = Marburg virus entry inhibition; Marburg virus pseudotyped entry inhibition, cell reporter; Potency, µM (series often up to 37.8 µM), for inactives: at the highest dose activity change, negative = inhibition, usual class: inhibitors; actives 1.8% (n = 300,000); AID 540276; calls by dose curve; tested in HEK293 cells; note: potency is the fitted concentration of half-maximal effect; % is set by controls: 0 for no effect and ±100 for the full control effect
VACV mCherry inh = vaccinia inhibition (mCherry reporter); Vaccinia virus mCherry reporter infection, fluorescence; actives 0.63% (n = 310,000); Potency, µM (top dose mostly 36.5 µM), inactives show at the highest dose activity change, negative = inhibition, most hits filed as inhibitors; calls by dose curve; tested in A549 cells; note: potency is the fitted concentration of half-maximal effect; % is set by controls: 0 for no effect and ±100 for the full control effect; nearly all actives have a fitted effect of over 35% in size
CHX counter = affects cycloheximide protein synthesis inhibition readout, counter-screen; cell reporter, cycloheximide protein synthesis inhibition counterscreen; max response, %; actives 12% (n = 300,000); in the data active = max response mostly above about 13%, no sharp cut-off; inactive = mostly below about 14%; note: read at 38.3 µM for the half of the compounds with a filed dose; 0% is about no effect
An asterisk follows results filed as active; i = inactive; ? = inconclusive; / = not tested or not shown; + = active, no number; [ ] = another dose, or the depositor's remark.

SMILES	Lassa entry inh	VACV Venus inh	Shiga toxin inh	Marburg entry inh	VACV mCherry inh	CHX counter
CN1CCc2c(sc(/N=C/c3cccs3)c2C(N)=O)C1	2%	/	29	0%	/	16
CCOc1ccc(CNC(=O)C2Cc3cc(S(=O)(=O)N4CCCCCC4)ccc3N2C(C)=O)cc1 (stereo not given)	-28%[46.1 µM]	-14%	/	-19%[46.1 µM]	-7%	/
O=C(CNC(=O)c1ccccc1F)N/N=C/c1cccs1	/	/	53*	/	/	30*
Cc1n[nH]c(C)c1CN(C)C(=O)C1CCC(=O)N(CCc2cccc(F)c2)C1 (stereo not given)	/	/	-1	/	/	-3
Cc1[nH]n(C(N)=S)c(=O)c1N=Nc1ccccc1C(F)(F)F	/	/	16	/	/	20
O=C(Nc1ccc2c(c1)OCCO2)c1ccc(Cl)c([N+](=O)[O-])c1	-2%	-3%	+	?	-15%	56*
O=c1/c(=C\c2ccc3c(c2)OCO3)sc2n1CCCN=2	1%	/	50*	?	/	28*
O=C(Nc1cccc(-c2csc(Nc3ccc(Cl)cc3)n2)c1)c1cccc(C(F)(F)F)c1	/	?	42*	/	?	12*
Cc1cnc(NC(=O)CSc2nnc(-c3ccccc3)o2)s1	-15%	/	44*	?	/	41*
CC(C)(C)C(=O)Nc1ccccc1C(=O)Nc1cccnc1	18%	-6%	15	3%	/	-3
CCS(=O)(=O)c1ccc2oc(Nc3ccccc3C)nc2c1	?	-27%	69*	-2%	-10%[1.46 µM]	54*
Cc1cc2c(c(=O)o1)[C@H](CC(C)C)C(C#N)=C(N)O2	/	/	/	5%	/	/
CCOC(=O)C1CCN(Cc2cc(Cl)c3ccccc3c2O)CC1	-3%[46.1 µM]	6%	47	?	?	12*
COc1cc(OC)c(NC(=O)N2CCC(CN3CCCC3)CC2)cc1Cl	26%[46.1 µM]	-16%	/	/	-13%	/
CN1C2CCC1/C(=C\c1ccc(F)cc1)C(=O)/C2=C/c1ccc(F)cc1	-27%	-4%	-17	?	-12%	-5
CC(C)(C)NC(=O)NCC1CCCC1NC(=O)NC(C)(C)C (stereo not given)	/	-6%	-8	/	i	-6
CCc1ccc(NC(=O)CC2C(=O)N(c3ccc(Cl)cc3)C(=O)N2Cc2cccs2)cc1 (stereo not given)	-10%[46.1 µM]	-19%	/	/	-14%	/
CNC(=O)c1cccc(C#Cc2cncnc2Nc2ccc(OCc3cccc(F)c3)c(Cl)c2)c1	0.79µM*	/	/	/	/	/
CN1CCN(S(=O)(=O)c2ccc(Sc3nnc(-c4cccs4)n3-c3ccccc3)nc2)CC1	5%	?	20	-24%	10µM*	-4
Cn1cccc1C(=O)OCc1ccc(F)cc1	5%	-5%	50	0%	i	19*
CC1CN(CC(=O)NCCc2ccncc2)Cc2ccccc2O1 (stereo not given)	/	2%	/	/	-10%	/
c1cnc(N2CCN(c3ncc4c(n3)CCNC4)CC2)nc1	-3%[46.1 µM]	0%	/	2%[46.1 µM]	-4%	/
COc1ccc(C(=O)COC(=O)c2ccc(NC(C)=O)cc2)cc1[N+](=O)[O-]	4%	-12%	-3	-8%[46.1 µM]	/	6
COc1ccc(-n2nc3cc(C)c(NC(=O)c4ccc(-c5ccc(Br)cc5)o4)cc3n2)cc1	30%[46.1 µM]	-8%	/	/	-8%	/
O=C(c1ccc2ccccc2c1)N1CCN(c2ccc([N+](=O)[O-])c(N3CCOCC3)c2)CC1	?	-3%	41	7%	-11%	26*
SMILES	Lassa entry inh	VACV Venus inh	Shiga toxin inh	Marburg entry inh	VACV mCherry inh	CHX counter
CCOC(=O)Cc1csc(NC(=O)c2ccc3c(c2)OCO3)n1	-12%	/	40*	-4%	/	15*
CCC1(c2ccccc2)NC(=O)N(CC(=O)NC2CCCC2)C1=O (stereo not given)	0%	-6%	/	-10%	-7%	/
NNc1nc2c(-c3ccc(Cl)cc3)nnn2c2ccccc12	/	/	45	/	/	11
CCNC(=O)c1c2c(nc3ccccc13)C(=O)N(C1CCCCC1)C2	20%[46.1 µM]	-11%	/	/	-17%	/
c1ccc(-c2nc3n(c2-c2ccc4c(c2)OCO4)CCC3)nc1	10µM*	/	/	/	/	/
c1ccc(COc2ccc(OCCN3CCCCC3)cc2)cc1	10%	-17%	47*	?	i	87*
O=C(CC(C(=O)O)c1ccccc1)c1cccs1 (stereo not given)	1%	-7%	-5	0%	-17%	4
CCc1c(C)nc2cc(-c3ccccc3)[nH]n2c1=O	-25%[46.1 µM]	-11%	35*	-10%[46.1 µM]	-25%	34*
CN(CCCC(=O)Nc1ccc(Br)cc1F)S(=O)(=O)c1ccccc1	/	/	20	/	/	7
Cc1ccc(Cl)cc1NC(=O)Cn1c(=O)c2ccccc2n2nncc12	-6%[46.1 µM]	4%	/	2%[46.1 µM]	-3%	/
O=C(Nc1ccc(F)c(Cl)c1)Nc1ccc(Cl)cn1	/	/	14	/	/	-1
COC(=O)Cn1cnc2c(oc3ccccc32)c1=O	/	/	41*	/	/	36*
Cc1ccc(/C=N/c2sc3c(c2C(N)=O)CCCC3)o1	/	/	60*	/	/	37*
Cc1ccc(-c2nc3ccsc3c(=O)[nH]2)cc1	?	-13%	103*	?	-6%	42*
CSc1ccccc1OCc1cc(C(=O)NCCC2CCCCO2)no1 (stereo not given)	4%	-10%	45*	2%	-20%	33*
CC(=O)c1ccc([N+](C)(C)C)cc1	/	-7%	/	/	6%	/
CCCCNC(=O)c1ccc2nc(CC)c(N(C)Cc3cccs3)n2c1	/	-8%	/	/	i	/
COc1ccc(N2CCN(C(=O)c3cccc(NC(=O)c4nsc5ccccc45)c3)CC2)cc1	-28%[46.1 µM]	-28%	/	/	i	/
COc1cccc(NC(=O)COc2ccc(C)cc2)c1	3%	-16%	63*	-24%[46.1 µM]	/	37*
COc1ccccc1C1C2CCCCC2(O)CCN1CC(=O)Nc1ccccc1 (stereo not given)	2%	/	4	?	/	3
CCc1cc(=O)oc2c3c(cc(OCC(=O)N[C@H](C(=O)O)[C@H](C)CC)c12)OC(C)(C)CC3	0%[46.1 µM]	-19%	-10	-2%[46.1 µM]	-1%	-2
CSc1nc(-c2ccc(Cl)cc2)nn1C(=O)c1ccco1	22%	-12%	65*	1%	/	62*
O=C(c1cc(COc2cccc(C(F)(F)F)c2)on1)N1C[C@H]2CC[C@H]1C2	-9%	-13%	80*	?	i	30*
Cc1occc1C(=O)N/N=C/c1c[nH]c2ccccc12	8%	/	96*	21%	/	48*
COc1ccccc1CNC(=O)c1ccc2[nH]c(C)c(C)c2c1	?	-13%	/	/	-9%	/
SMILES	Lassa entry inh	VACV Venus inh	Shiga toxin inh	Marburg entry inh	VACV mCherry inh	CHX counter
CC(C)C[C@@H](CSc1ccc(Br)cc1)N1CCN(CC(C)C)CCC1=O	/	-9%	75*	/	i	18*
O=C(NCC(=O)N1CCCCC1)c1ccc(Cl)cc1Cl	22%	-17%	58*	-2%[46.1 µM]	-25%	49*
O=C(NCCc1ccccc1)c1cccnc1N1CCCCCC1	8%	-19%	26	-27%	i	-3
COCCN1Cc2cccc(C(=O)Nc3ccc(C)c(F)c3)c2C1=O	0%[46.1 µM]	-15%	/	14%[46.1 µM]	-4%	/
O=C(c1cccc(C(F)(F)F)c1)C1CCCN(C(=O)CCCn2cncn2)C1 (stereo not given)	-1%	0%	15	-16%[46.1 µM]	i	11*
COc1ccc(C(=O)NCC2OCCc3ccccc32)cc1 (stereo not given)	?	-8%	151	?	-18%	28

Bioassay records: PubChem, National Center for Advancing Translational Sciences (NCATS)
